Rows were chosen to be rich in hits. Some 7.7% of all compounds tested hit in one or more screens of this group.
Giardia FBPA inh: qHTS Assay for Inhibitors of Fructose-1,6-bisphosphate Aldolase from Giardia Lamblia. purified Giardia FBPA. Potency, µM (titrated, usually from 59.6 µM), for inactives: at the top dose activity, negative = inhibition, most hits filed as inhibitors. hit rate 0.71% among 290,000. AID 2451, 2010; note: potency is the fitted concentration of half-maximal effect; nearly all actives have a fitted effect of over 55% in size
Target sequence (A8B2U2 whole entry, looked up): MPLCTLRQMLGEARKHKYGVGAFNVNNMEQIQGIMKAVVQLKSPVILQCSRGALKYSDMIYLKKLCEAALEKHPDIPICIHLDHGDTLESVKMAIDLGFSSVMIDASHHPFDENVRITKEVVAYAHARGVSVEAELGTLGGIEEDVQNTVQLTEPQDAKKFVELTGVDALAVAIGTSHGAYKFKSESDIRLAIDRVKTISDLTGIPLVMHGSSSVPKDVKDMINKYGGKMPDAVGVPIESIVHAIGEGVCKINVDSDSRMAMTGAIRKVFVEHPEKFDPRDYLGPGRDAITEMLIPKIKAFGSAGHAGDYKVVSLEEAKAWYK
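Giardia FBPA (40 nM reagent) was preincubated 10 min at RT with compound (up to 57.5 uM final), then substrate plus GAPDH/TPI/NAD/arsenate coupling system with diaphorase/resazurin was added; resorufin fluorescence (525/598 nm) was read after 20 min.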
Sm TGR block: qHTS Assay for the Inhibitors of Schistosoma Mansoni Peroxiredoxins; purified TGR, DTNB reduction, TNB absorbance 405 nm; Potency, µM (top dose mostly 114 µM), for the others: at the top dose activity change, negative = inhibition, actives largely listed as inhibitors; hit rate 3% among 360,000; note: potency is the fitted concentration of half-maximal effect; nearly all actives have a fitted effect of over 60% in size
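TGR 20 nM + NADPH 100 uM (dispensed conc.), cpd preinc 15 min RT; start with NADPH (500 uM addition) then DTNB (15 mM addition). Kinetic TNB absorbance, 405 nm filter. Four-parameter Hill fit across titration.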
FMDV inh: High Throughput Screening for Foot and Mouth Disease Virus Antivirals; FMDV antiviral cell-based qHTS; Potency, µM (series often up to 57.9 µM), without a hit: top-dose activity change, negative = inhibition, actives largely listed as inhibitors; hit rate 1.2% among 410,000; calls by dose curve; tested in HEK293T cells; note: read-out not given here; potency is the fitted concentration of half-maximal effect; nearly all actives have a fitted effect of over 45% in size
RE007 growth inh: qHTS Assay for Inhibitors of the HIV-1 protein Vpr | hit rate 0.21% among 360,000 | AID 651644, 2012 | S. pombe RE007 Vpr strain, BacTiter-Glo ATP luminescence, 24 h | Potency, µM (highest dose often 92.2 µM), inactives show top-dose activity change, negative = less growth, actives largely listed as inhibitors; active = well fitted falling curve with a large enough effect; inconclusive = small, poorly fitted or top-dose-only effect; inactive = no such curve, though single readings can be large or run the other way; note: potency is the fitted concentration of half-maximal effect; nearly all actives have a fitted effect of over 50% in size
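Fission yeast strain RE007, carrying one chromosomally integrated HIV-1 vpr copy, was seeded at OD 0.01 in PMG+AL medium with 23 nL pinned compound. After 24 h at 30 °C and 99% humidity, viability was read by BacTiter-Glo luminescence.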
HCMV antiviral: qHTS Assay for inhibitors of the human cytomegalovirus (HCMV); activity change, negative = inhibition, % at 57.5 µM; hit rate 4.5% among 410,000; HFF cells, HCMV-luciferase reporter, 72 h; stronger effect = lower value; in the data active = activity change below about -60%; inconclusive = no clear call, values can overlap the other calls; inactive = above about -39%
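Compounds were evaluated in HFFs infected with an HCMV luciferase reporter virus (MOI 1 PFU/cell). Luciferase in lysates collected 72 h post infection served as the replication measure.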
Tb PYK inh: qHTS of Trypanosoma Brucei Inhibitors | TbPYK enzyme, Kinase-Glo Plus ATP luminescence, 45 min | Potency, µM (top dose mostly 76.8 µM), for inactives: top-dose activity, negative = inhibition, actives largely listed as inhibitors | hit rate 0.12% among 410,000 | AID 624173, 2012; note: potency is the fitted concentration of half-maximal effect; nearly all actives have a fitted effect of over 50% in size
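Glycolytic pyruvate kinase of T. brucei was incubated with substrate, test compound and 130 uM ADP for 45 minutes at room temperature. Luminescent Kinase-Glo Plus signal was measured after 10 minutes.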
An asterisk follows results filed as active; [ ] = dose if it differs, or a comment. Unless noted, calls come from the whole dose curve; as a rule, active = well fitted curve in the direction sought with a large enough effect; inconclusive = small, poorly fitted or top-dose-only effect, or another doubt; inactive = no such curve, though single readings can be large; an effect the other way counts as inactive or inconclusive. % is set by controls: 0 for no effect and ±100 for the full control effect.

`C[C@@H]1CN(Cc2ccc3c(c2)CN(Cc2cn[nH]c2-c2ccccc2)CCO3)C[C@H](C)O1` gave FMDV inh -8%.
Screening O=C(Nc1ccc(N2CCOCC2)cc1)c1cnccn1 returned Giardia FBPA inh -6%, Sm TGR block -13%, FMDV inh -59%, RE007 growth inh 2%, HCMV antiviral inconclusive and Tb PYK inh 3%.
`O=C(NCC1CCCO1)c1cc2ccccc2nc1Cl` (centres undefined) gave Giardia FBPA inh 9%, Sm TGR block 7%, FMDV inh 15%, RE007 growth inh 12%, HCMV antiviral -70* and Tb PYK inh 2%.
COC(=O)c1ccc(NC2CC(=O)N(c3ccccc3C)C2=O)cc1 (centres undefined) was read as Giardia FBPA inh 4%, Sm TGR block 32µM*, FMDV inh 7%, RE007 growth inh -5%, HCMV antiviral 11 and Tb PYK inh -7%.
Screening CCN1CCC(N(Cc2cccc(OC)c2)C(=O)Nc2ccc(C)cc2Cl)CC1 returned Sm TGR block 0%, FMDV inh -7%, HCMV antiviral -15 and Tb PYK inh 2%.
Nc1nonc1-c1nc2ccccc2n1CC(=O)Nc1ccccc1C(=O)O was read as Sm TGR block 5%, FMDV inh 15%, HCMV antiviral 1 and Tb PYK inh 10%.
For NNC(=O)Nc1cccc(C(F)(F)F)c1 the results were Giardia FBPA inh -7%, Sm TGR block 20%, FMDV inh -10%, RE007 growth inh 15%, HCMV antiviral 16 and Tb PYK inh -4%.
O=C(Oc1ccccc1N1C(=O)C2CCCCC2C1=O)c1ccc(Cl)cc1 (centres undefined) was read as Giardia FBPA inh 5%, Sm TGR block -5%, FMDV inh 7%, RE007 growth inh -1%, HCMV antiviral -108* and Tb PYK inh -4%.
COc1ccc(C(=O)c2ccccc2)c(O)c1O was read as Giardia FBPA inh inconclusive and FMDV inh -2%.
`Clc1ccc(-c2ccc(C=Nc3ccc(N4CCOCC4)cc3)o2)cc1` gave Giardia FBPA inh -14%, Sm TGR block 1%, FMDV inh -7%, RE007 growth inh -19%, HCMV antiviral -62* and Tb PYK inh 1%.
CC(C)Cc1nc(N2CCCCC2)c(C#N)c2c1CCC2 was read as Giardia FBPA inh -17%, Sm TGR block 0%, FMDV inh -18%, RE007 growth inh 8%, HCMV antiviral 24 and Tb PYK inh 4%.
For O=C(Cc1ccccc1)N1CCNCC1 the results were Giardia FBPA inh 3%, Sm TGR block -12%, FMDV inh 8%, RE007 growth inh 2%, HCMV antiviral -17 and Tb PYK inh 5%.
For COc1ccc(NC(=O)CCc2nc3c(C)nn(-c4ccc(C)cc4)c3n(C)c2=O)c(OC)c1 the results were Sm TGR block -2%, FMDV inh -14%, HCMV antiviral 9 and Tb PYK inh -5%.
For CCOC(=O)C(=CNc1ccc(NC2=NCC(C)S2)cc1)C(=O)OCC (centres undefined) the results were Giardia FBPA inh 1%, Sm TGR block 8%, FMDV inh -14%, HCMV antiviral -66* and Tb PYK inh 5%.
Screening COc1ccc2nc3cccc(OC)c3nc2c1 returned Giardia FBPA inh 1.4µM*, Sm TGR block 20µM*, FMDV inh 54%, RE007 growth inh inconclusive, HCMV antiviral 16 and Tb PYK inh -10%.
For COc1cc(/C=C/C(=O)c2c(O)ccc3c(C)cc(=O)oc23)ccc1O the results were Giardia FBPA inh -16%, Sm TGR block -29%, FMDV inh inconclusive, RE007 growth inh 15%, HCMV antiviral -92* and Tb PYK inh -2%.
Screening Cc1cccc(N2CCN(C(=O)C3CCN(Cc4nc(-c5ccc(Cl)cc5)oc4C)CC3)CC2)c1C returned Sm TGR block 9%, FMDV inh -14%, HCMV antiviral -31 and Tb PYK inh 5%.
Screening O=C(Nc1ccc(N2CCN(C(=O)c3ccccc3)CC2)cc1)c1cc2ccccc2o1 returned Giardia FBPA inh 0%, Sm TGR block -4%, FMDV inh 14µM*, RE007 growth inh 1%, HCMV antiviral -66* and Tb PYK inh -1%.
Screening Cc1ccc(Sc2ccc(N3CCC(C(=O)Nc4ccc(Cl)cc4)CC3)nn2)cc1 returned Sm TGR block 9%, FMDV inh -9%, HCMV antiviral -4 and Tb PYK inh 3%.
For COc1cccc(N2CCN(C(=O)c3ccc4nc[nH]c4c3)CC2)c1 the results were Sm TGR block -17%, FMDV inh -13%, RE007 growth inh 12%, HCMV antiviral -9 and Tb PYK inh -5%.
Screening N#Cc1c2n(c3c(=O)[nH]cnc13)CCCC2 returned Giardia FBPA inh 0%, Sm TGR block 1%, FMDV inh 21%, RE007 growth inh -2%, HCMV antiviral -37 and Tb PYK inh 4%.
`COc1ccc(CCn2c(-c3ccco3)nc3ccccc3c2=O)cc1OC` gave Giardia FBPA inh -5%, Sm TGR block -2%, FMDV inh 32µM*, RE007 growth inh 18%, HCMV antiviral 7 and Tb PYK inh 1%.
COC(=O)c1ccccc1NC(=O)C1(c2cccs2)CCOCC1 was read as Sm TGR block 4%, FMDV inh -23%, HCMV antiviral 29 and Tb PYK inh 3%.
`CCOC(=O)C1/C(=N\O)CC(C)(O)C(C(=O)OCC)C1c1ccc(N(C)C)cc1` (centres undefined) gave Giardia FBPA inh inconclusive, Sm TGR block 35µM*, FMDV inh -19%, RE007 growth inh -7%, HCMV antiviral -1 and Tb PYK inh -13%.
`COc1cc(C2CC(=O)c3c([nH]c(C(=O)OCc4ccc(C)cc4)c3C)C2)cc(OC)c1OC` (centres undefined) gave Sm TGR block -3%, FMDV inh 14µM*, HCMV antiviral -18 and Tb PYK inh -4%.
For O=[N+]([O-])c1ccc(S(=O)(=O)NCC(c2cccnc2)N2CCOCC2)cc1 (centres undefined) the results were Giardia FBPA inh 0%, Sm TGR block 0%, FMDV inh 5%, RE007 growth inh -10%, HCMV antiviral -30 and Tb PYK inh 5%.
Screening C=CCn1c(N)cc(=O)nc1SCC(=O)N1CCN(c2ccc(F)cc2)CC1 returned Giardia FBPA inh -3%, Sm TGR block 28µM*, RE007 growth inh -7%, HCMV antiviral -6 and Tb PYK inh -23%.
Screening COc1ccccc1NC(=O)/C(C#N)=C/c1c(C)nn(-c2ccc(F)cc2)c1Cl returned Giardia FBPA inh 3%, Sm TGR block 3%, FMDV inh 0%, RE007 growth inh 8%, HCMV antiviral inconclusive and Tb PYK inh 2%.

Assay outcomes as filed in PubChem BioAssay.
